PubChem BioAssay (NCI)
The panel holds about 79,000 compounds, 15% with a hit somewhere; the sample as a whole holds those more often. Unmarked numbers belong to inactive results. Calls of active or inactive are those of the source. No stated cut-off is given here; in the data, active means growth inhibition above about 70%; inactive means the rest.

Legend:
[1] = NCI Yeast Anticancer Drug Screen. Data for the rad50 strain (AID 155);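 further: 0% = growth of vehicle-only cultures of the same strain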; settings: S. cerevisiae rad50 strain growth inhibition, stronger effect = higher value
Outline: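 Inhibition values express reduced yeast growth in compound-treated cultures relative to vehicle-treated controls.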

[2] = NCI Yeast Anticancer Drug Screen. Data for the mec2-1 strain (AID 157); settings: S. cerevisiae mec2-1 strain, stronger effect = higher value
Outline: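 Mutant yeast (mec2-1) grown with compound; growth inhibition relative to vehicle control reported.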

[3] = NCI Yeast Anticancer Drug Screen. Data for the sgs1 mgt1 strain (AID 161);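 further: 0% = growth of cultures given vehicle only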; settings: S. cerevisiae sgs1 mgt1 strain, stronger effect = higher value
Outline: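 Compounds are added to genetically altered yeast, and growth is compared with cultures given vehicle alone to give percent inhibition.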

[4] = NCI Yeast Anticancer Drug Screen. Data for the cln2 rad14 strain (AID 165);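 further: 0% = growth equal to vehicle treated cultures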; settings: S. cerevisiae cln2 rad14 strain, stronger effect = higher value
Outline: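 Readout is yeast growth inhibition versus vehicle-treated controls, using a strain with cln2 and rad14 alterations exposed to compound.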

[5] = NCI Yeast Anticancer Drug Screen. Data for the bub3 strain (AID 167); settings: S. cerevisiae bub3 mutant strain, stronger effect = higher value
Outline: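 Steps: expose the mutant yeast strain to compound; grow alongside vehicle-treated cultures; measure growth; express inhibition against the vehicle cultures.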

[6] = NCI Yeast Anticancer Drug Screen. Data for the mlh1 rad18 strain (AID 175); settings: S. cerevisiae mlh1 rad18 strain growth inhibition, stronger effect = higher value
Outline: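 Genetically defined yeast (DNA repair-deficient) exposed to compounds; growth inhibition determined relative to vehicle.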

[7] = at 5.0 µM (retest, dose inferred, filed as 0.5)
[8] = at 50.0 µM (retest, dose inferred, filed as 5.0)

| SMILES | growth inhibition [1, 7] | growth inhibition [1, 8] | growth inhibition ([1]; at 50.0 µM) | growth inhibition [2, 7] [%] | growth inhibition [2, 8] | growth inhibition ([2]; at 50.0 µM) | growth inhibition [3, 7] [%] | growth inhibition [3, 8] | growth inhibition ([3]; at 50.0 µM) | growth inhibition [4, 7] [%] | growth inhibition [4, 8] | growth inhibition ([4]; at 50.0 µM) | growth inhibition [5, 7] [%] | growth inhibition [5, 8] | growth inhibition ([5]; at 50.0 µM) | growth inhibition [6, 7] | growth inhibition [6, 8] | growth inhibition ([6]; at 50.0 µM) |
| --- | --- | --- | --- | --- | --- | --- | --- | --- | --- | --- | --- | --- | --- | --- | --- | --- | --- | --- |
| CN1CCN(CC(C(=O)O)(c2ccccc2)c2ccccc2)CC1 | -1% | 2% | -1.85% | 3 | -5% | 5.05% | -3 | 0% | -16.6% | 4 | -1% | 14.2% | 0 | -5% | 59.5% | -1% | -4% | -13.2% |
| CC(C)C(OC(=O)c1ccc(NCC2=CC(=O)C=CC2=O)cc1)C(C)C | 22% | 37% | 17% | 15 | 40% | 11.3% | 23 | 53% | 73% (active) | 21 | 32% | 73.8% (active) | 27 | 61% | 70.5% (active) | 17% | 44% | -10.4% |
| CC(=O)OC[C@@H](OC(C)=O)[C@H](OC(C)=O)c1cnn(-c2ccccc2)n1 | -3% | -11% | -0.85% | -1 | -6% | 3.15% | -4 | 14% | 3.25% | -1 | -2% | -5.7% | 13 | 29% | 71.8% (active) | 3% | -3% | 12.8% |
| ClCc1c(-c2ccccc2)oc(-c2ccccc2)c1CCl | 0% | 49% | 32.6% | 1 | 64% | 34% | 6 | 72% (active) | 68.8% | 1 | 38% | 21.9% | 1 | 40% | 8.25% | 1% | 86% (active) | 73.4% (active) |
| ClCc1ccc2ccc3ccc(CCl)nc3c2n1 | 31% | 81% (active) | 47.1% | 67 | 93% (active) | 43% | 65 | 93% (active) | 70.2% (active) | 29 | 81% (active) | 27.8% | -7 | 95% (active) | 59% | 72% (active) | 94% (active) | 62% |
| c1ccc(C2=NC(=c3ccc(=C4N=C(c5ccccc5)C(c5ccccc5)=N4)cc3)N=C2c2ccccc2)cc1 | 3% | 44% | 86.6% (active) | 3 | 17% | 65.6% | -2 | 48% | 59.9% | 7 | 5% | 29.6% | 3 | 8% | 51.3% | 1% | 19% | 93.7% (active) |
| O=C(Nc1c(Cl)cccc1Cl)Oc1c(Br)cc(Br)cc1Br | 77% (active) | 96% (active) | 90.3% (active) | 66 | 94% (active) | 93% (active) | 27 | 98% (active) | 93.2% (active) | 25 | 100% (active) | 92.2% (active) | 58 | 93% (active) | 91% (active) | 64% | 98% (active) | 90.1% (active) |
| CN(C)C(=S)/N=c1\ss/c(=N\C(=S)N(C)C)n1-c1cccc(Cl)c1 | 6% | 8% | 95.9% (active) | 15 | 2% | 95.2% (active) | 4 | 12% | 94% (active) | 4 | -13% | 80.8% (active) | 3 | -4% | 96.2% (active) | 5% | 3% | 94.2% (active) |
| CCCCNCCC1(c2ccccc2)C(=O)Oc2ccccc21 (configuration not stated) | -5% | 14% | 63.2% | -4 | 18% | 57.5% | -5 | 35% | 59.9% | 0 | -17% | 46.2% | -5 | -12% | -9.45% | -7% | 10% | 53% |
